The record followed here is PubChem BioAssay (NCI).

Some test systems named below: HCT-15 colon; HT29 colon; SNB-75 CNS; SNB-19 CNS; U251 CNS; PC-3 prostate; SK-MEL-5 melanoma; LOX IMVI melanoma; SK-MEL-28 melanoma; UACC-62 melanoma.
Test in all cases: NCI-60 one-dose screen, 48 h (100 = growth as untreated, 0 = no growth, -100 = all killed)
Settings in all cases: 10 µM unless noted

Each structure is given as a SMILES string. The panel holds about 83,000 compounds, 20% with a hit somewhere; the sample as a whole holds those more often.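 Step 1: grow cells in 96-well plates. Step 2: add test compound at a single concentration. Step 3: incubate 48 h. Step 4: record percent growth.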 A number with no mark means an inactive call. The source made the active and inactive calls. Rule for the calls: active = growth percent below 10; inactive = the rest.

Take `CC(C)OC(=O)Nc1ccc(-c2nc(-c3cccc(OCCN4CCOCC4)c3)c(-c3ccnc(Br)c3)[nH]2)cc1`: the growth in the assay with HCT-15 colon is 4.55% (active); in the assay on HT29 colon, 1.53% (active); with SNB-75 CNS it was -19.3% (active); in the assay on SNB-19 CNS, 22.5%; with U251 CNS, 17.3%; with PC-3 prostate, 19.7%. Also, the growth in the assay with SK-MEL-5 melanoma is 21.7%; with LOX IMVI melanoma, 3.35% (active); with SK-MEL-28 melanoma, 0.701% (active).
As to `CCCCOc1ccc(/C=N/NC(N)=S)cc1`, the growth is 55.7% with HCT-15 colon; 61.5% in the assay on HT29 colon; 72.9% in the assay with SNB-75 CNS; 89.8% with SNB-19 CNS; 89.9% in the assay with U251 CNS; 81% in the assay on PC-3 prostate. Further, the figures for the growth in the assay with SK-MEL-5 melanoma, with LOX IMVI melanoma and with SK-MEL-28 melanoma were 95.7%, 94.2% and 96.5%, respectively.
As for `COc1nc2ccccc2cc1-c1nc2c(cnn2-c2ccc(Br)cc2)c(=O)[nH]1`, the growth in the assay on HCT-15 colon is 24%; in the assay with HT29 colon it was 8.03% (active); in the assay on SNB-75 CNS, -12.9% (active); with SNB-19 CNS it was 21.5%; in the assay with U251 CNS it was 15.7%; in the assay with PC-3 prostate it was 13.6%. Besides, the values for the growth in the assay on SK-MEL-5 melanoma, in the assay on LOX IMVI melanoma and in the assay on SK-MEL-28 melanoma were 5.23% (active), 31.7% and 43.4%, respectively.
As for `Cc1cc(=O)[nH]c(=O)n1Cc1cn(-c2c3ccccc3nc3ccccc23)nn1`, the growth with HCT-15 colon was 79.2%; in the assay with HT29 colon, 113%; in the assay on SNB-75 CNS, 103%; in the assay with SNB-19 CNS, 87.3%; in the assay with U251 CNS, 88.3%; in the assay on PC-3 prostate, 97.3%. Moreover, the growth in the assay on SK-MEL-5 melanoma was 78.9%; in the assay on UACC-62 melanoma, 85.2%; in the assay with SK-MEL-28 melanoma, 75.6%.
Consider `C[C@H]1[C@H]2[C@H]3CC[C@@H]4[C@@]5(C)CC[C@H](O)C(C)(C)[C@@H]5CC[C@@]4(C)[C@]3(C)CC[C@]23CO[C@]1(C)[C@@H](C(=O)/C=C\c1cccnc1)C3`, for which the growth in the assay with HCT-15 colon is 38.5%; in the assay on HT29 colon, 99.5%; with SNB-75 CNS, 72.8%; in the assay on SNB-19 CNS, 71.6%; with U251 CNS, 58.6%; in the assay with PC-3 prostate, 21.3%. In addition, the growth in the assay with SK-MEL-5 melanoma was 37%; in the assay with LOX IMVI melanoma, 51.5%; with SK-MEL-28 melanoma, 66.2%.
For `c1cc(NCCc2ccncc2)nc(-n2cnc3ccccc32)c1`, the growth in the assay with HCT-15 colon was 90.1%; in the assay with HT29 colon, 92.7%; in the assay with SNB-75 CNS, 112%; in the assay on SNB-19 CNS, 99.9%; in the assay on U251 CNS, 82.2%; in the assay on PC-3 prostate, 83%. For the same compound, the growth was 93.7% in the assay with SK-MEL-5 melanoma, 91.2% in the assay with UACC-62 melanoma and 109% in the assay with SK-MEL-28 melanoma.
For `CCN1C(=O)N(CC)C2Nn3c(s/c(=C\c4ccc([N+](=O)[O-])cc4)c3=O)=NC21` (centres undefined), the growth was 61.6% with HCT-15 colon; 109% with HT29 colon; 82% in the assay on SNB-75 CNS; 89.3% in the assay with SNB-19 CNS; 80.3% with U251 CNS; 16% in the assay with PC-3 prostate. Moreover, the growth in the assay on SK-MEL-5 melanoma is 93.4%; with LOX IMVI melanoma, 94.2%; with SK-MEL-28 melanoma, 78.4%.
Consider `CCOC(=O)/C(C#N)=C\Nc1ccc2ncnc(Nc3ccc(Cl)cc3Cl)c2c1`, for which the growth is 92.7% with HCT-15 colon; 79.4% with HT29 colon; 91.3% in the assay with SNB-75 CNS; 86.4% with SNB-19 CNS; 81.4% with U251 CNS; 59.3% in the assay with PC-3 prostate. For the same compound, the results for the growth in the assay on SK-MEL-5 melanoma and in the assay with SK-MEL-28 melanoma were 78.3% and 109%, respectively.
Take `CCc1cccc2c3c(sc12)C(c1ccc(F)cc1)C(C#N)=C(N)O3` (centres undefined): the growth in the assay with HCT-15 colon is 14.5%; in the assay with HT29 colon, 12.7%; in the assay with SNB-75 CNS, 24.1%; in the assay on SNB-19 CNS it was 39.8%; in the assay with U251 CNS, 29.2%; in the assay on PC-3 prostate, 20.4%. In addition, the results for the growth in the assay on SK-MEL-5 melanoma, in the assay on UACC-62 melanoma and in the assay on SK-MEL-28 melanoma were 27.4%, 39% and 60.5%, respectively.
As to `O=[N+]([O-])c1ccc(Oc2nc(Nc3ccc(O[C@H]4CO[C@H]5[C@@H]4OC[C@@H]5O)c(Cl)c3)ncc2F)c(Cl)c1`, the growth was 26.2% with HCT-15 colon; 24.8% with HT29 colon; -2.13% (active) in the assay with SNB-75 CNS; 56.6% in the assay on SNB-19 CNS; 23.6% in the assay with U251 CNS; 34% in the assay on PC-3 prostate. Moreover, the growth was -90.9% (active) in the assay with SK-MEL-5 melanoma, -8.64% (active) in the assay with UACC-62 melanoma and 32.3% in the assay on SK-MEL-28 melanoma.
For the compound `COC(=O)C(Cc1ccccc1)NC(=O)NC(=O)NC(=O)CI` (centres undefined), the growth in the assay on HCT-15 colon is 12%; in the assay on HT29 colon it was 50.1%; with SNB-75 CNS, 98.9%; in the assay with SNB-19 CNS, 126%; in the assay on U251 CNS it was 101%; in the assay with PC-3 prostate, 87.6%. The growth in the assay on UACC-62 melanoma was 6.21% (active); with LOX IMVI melanoma, -78.8% (active); in the assay with SK-MEL-28 melanoma, 51.8%.
With `COc1ccc(-c2cc(-c3ccc(Cl)cc3)c(C#N)c(=O)n2CCCCCC(=O)Nc2ccccc2N)cc1`, the growth in the assay on HCT-15 colon is 23.1%; in the assay with HT29 colon, 14.8%; in the assay with SNB-75 CNS, -6.08% (active); in the assay with SNB-19 CNS, 70.7%; in the assay on U251 CNS, 48.8%; in the assay on PC-3 prostate, 39.5%. The results for the growth with UACC-62 melanoma, in the assay on LOX IMVI melanoma and in the assay on SK-MEL-28 melanoma were 4.17% (active), -54.2% (active) and 60.5%, respectively.
For `CCOc1ccc2nc(SCc3nc4n(n3)S(=O)(=O)c3ccccc3N4C)sc2c1`, the growth is 26.9% in the assay with HCT-15 colon; 62.3% with HT29 colon; -15% (active) with SNB-75 CNS; 30.6% in the assay on SNB-19 CNS; 16.3% in the assay on U251 CNS; 19.5% with PC-3 prostate. Also, the results for the growth in the assay with SK-MEL-5 melanoma, in the assay on UACC-62 melanoma and in the assay on SK-MEL-28 melanoma were -23.9% (active), 25.9% and 45.7%, respectively.
`c1cc2nc(-c3cn[nH]c3)c3c(c2cc1-c1cn[nH]c1)C1CCC3C1` (centres undefined): the growth with HCT-15 colon is 47.2%; with HT29 colon, 81.8%; with SNB-75 CNS, -1.68% (active); in the assay with SNB-19 CNS, 78.9%; in the assay with U251 CNS it was 72%; in the assay on PC-3 prostate, 62.3%. Moreover, the growth was 60.2% in the assay with SK-MEL-5 melanoma, 69.1% in the assay on LOX IMVI melanoma and 73.7% in the assay with SK-MEL-28 melanoma.
As for `CCCCn1c(-c2ccc(-c3nc(-c4ccc(Cl)cc4)no3)cc2)nc(-c2ccccc2)c1-c1ccccc1`, the growth in the assay with HCT-15 colon was 77.2%; in the assay with HT29 colon, 90.2%; with SNB-75 CNS it was 80.5%; in the assay with SNB-19 CNS, 83.5%; in the assay with U251 CNS it was 87%; with PC-3 prostate, 70.4%. In addition, the growth in the assay on SK-MEL-5 melanoma was 97.9%; in the assay with UACC-62 melanoma, 71.5%; with SK-MEL-28 melanoma, 90.8%.
